5 compounds from PubChem BioAssay (NCATS) can be followed below.

Records with an inconclusive call do not appear. Activity calls are given as the source filed them. Unless noted, calls follow the shape of the dose curve; as a rule, active = well fitted inhibition curve with a large enough effect; inconclusive = small, poorly fitted or top-dose-only effect; inactive = flat fitted curve, though single readings scatter.

Test [1] in a line: qHTS drug screen for cell cycle checkpoint inhibitors in PARPi-resistant BRCA-mutant ovarian cancer cell lines. (AID 1963452; calls by dose curve). The conditions noted are these: PEO1/OlaR viability, CellTiter-Glo luminescence, 96 h, stronger effect = lower value. The gist of the method: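 PEO1, PEO4 and PEO1/OlaR ovarian cancer cells, 600 per well, exposed 96 h at 37C to a dilution series. Viability read by CellTiter-Glo luminescence, normalized to DMSO and empty wells; activity summarized as Z-AUC.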

The nature of test [2]: qHTS for identification of novel therapeutic agents for treatment of microphthalmiaassociated transcription factor (MiT) renal cell carcinoma (RCC) (AID 1963991; calls by dose curve; also: potency is read from the fitted curve at half-maximal effect). The conditions noted are these: CellTiter-Glo, 48 h; for z-score: stronger effect = lower value. The method in brief:
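Curves over 11 concentrations were fitted to CellTiter-Glo luminescence, scaled between empty wells (0%) and DMSO (100%) viability. Cells were UOK109, UOK124 and UOK145 TFE3-fusion RCC lines at 500/well, exposed 48 hours at 37 C.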
On the technique in general: Quantitative high-throughput screening tests each substance at several concentrations.

A short description of test [3]: qHTS profiling for inhibitors of Plasmodium falciparum proliferation (AID 504749). Also: potency is read from the fitted curve at half-maximal effect.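 As to activity, negative = inhibition: 0% = DMSO vehicle and full inhibition = artemisinin control.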 As to all read-outs here: nearly all actives have a fitted effect of over 60% in size. The conditions noted are these: P. falciparum in erythrocytes, SYBR Green DNA, 72 h; for activity, negative = inhibition: at 28.7 µM (top of the series). The method in brief:
(§1)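 P. falciparum-infected erythrocytes (0.3% parasitemia, 2.5% hematocrit) incubated with compound 72 h at 37 C, 5% CO2. Parasite DNA detected by SYBR Green after lysis, overnight at room temperature; normalised to 0.29 uM artemisinin and DMSO.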

The subject of a further test is 3D7. The test is described as above. The note with it: P. falciparum in erythrocytes, SYBR Green DNA, 72 h; series mostly up to 28.7 µM. The gist of the method:
as §1

The next test concerns AS120. The description is as above. The conditions noted are these: P. falciparum in erythrocytes, SYBR Green DNA, 72 h; series mostly up to 28.7 µM. The gist of the method:
as §1

The next test deals with ATS189. The test is described as above. The conditions noted are these: P. falciparum in erythrocytes, SYBR Green DNA, 72 h; series mostly up to 28.7 µM. The method in brief: as §1
Another test concerns ATS95. Described as above. The conditions noted are these: P. falciparum in erythrocytes, SYBR Green DNA, 72 h; series mostly up to 28.7 µM. The method in brief:
as §1

The test system of another test is C2A. Described as above. The conditions noted are these: P. falciparum in erythrocytes, SYBR Green DNA, 72 h; series mostly up to 28.7 µM. The gist of the method:
as §1

The subject of another test is CP185. Described as above. The conditions noted are these: P. falciparum in erythrocytes, SYBR Green DNA, 72 h; series mostly up to 28.7 µM. The method in brief:
as §1

A further test concerns CP191. Described as above. The note with it: P. falciparum in erythrocytes, SYBR Green DNA, 72 h; series mostly up to 28.7 µM. The method in brief: as §1
Another test has as its system CP192. The test is described as above. The conditions noted are these: P. falciparum in erythrocytes, SYBR Green DNA, 72 h; series mostly up to 28.7 µM. The gist of the method:
as §1

For a further test, the system named is CP201. Described as above. The conditions noted are these: P. falciparum in erythrocytes, SYBR Green DNA, 72 h; series mostly up to 28.7 µM. The method in brief: as §1
In a further test the test system is CP203. The description is as above. The note with it: P. falciparum in erythrocytes, SYBR Green DNA, 72 h; series mostly up to 28.7 µM. The method in brief: as §1
In another test the test system is CP211. The test is described as above. The note with it: P. falciparum in erythrocytes, SYBR Green DNA, 72 h; series mostly up to 28.7 µM. The method in brief: as §1
In a further test the test system is CP215. The test is described as above. The conditions noted are these: P. falciparum in erythrocytes, SYBR Green DNA, 72 h; series mostly up to 28.7 µM. The gist of the method: as §1
A further test deals with CP217. Described as above. The conditions noted are these: P. falciparum in erythrocytes, SYBR Green DNA, 72 h; series mostly up to 28.7 µM. The gist of the method: as §1
For the next test, the system named is CP237. The description is as above. The note with it: P. falciparum in erythrocytes, SYBR Green DNA, 72 h; series mostly up to 28.7 µM. The gist of the method: as §1
The next test has as its system 7G8. Described as above. The note with it: P. falciparum in erythrocytes, SYBR Green DNA, 72 h; series mostly up to 28.7 µM. The method in brief:
as §1

Another test concerns AA1029. Described as above. The conditions noted are these: P. falciparum in erythrocytes, SYBR Green DNA, 72 h; series mostly up to 28.7 µM. The method in brief: as §1
A further test deals with CP194. The description is as above. The conditions noted are these: P. falciparum in erythrocytes, SYBR Green DNA, 72 h; series mostly up to 28.7 µM. The method in brief:
as §1

Setting [4] is: measured here: PEO1 parental Z-AUC.
Where [5] appears, read: TFE3-RCC UOK109 viability, measured here: UOK109 Z-AUC.
The mark [6] stands for this setting: TFE3-RCC viability, measured here: UOK124 Z-AUC.
Where [7] appears, read: TFE3-RCC viability, measured here: UOK145 Z-AUC.

On to `COc1c(N2CCNC(C)C2)c(F)cc2c(=O)c(C(=O)O)cn(C3CC3)c12` (configuration not stated), for which the Z-AUC in test [1] is 0.833 (inactive); in [1] (setting [4]), 0.836; in [1] (measured here: PEO4 Z-AUC), 0.282. Moreover, the z-score was 0.46 in test [2] (setting [5]), 0.931 in [2] (setting [6]) and 0.897 in test [2] (setting [7]). The activity, negative = inhibition in [3] (parasite line A) was -14.8% (inactive); in test [3] (parasite line B), -1.5% (inactive). The Potency result with 3D7, with AS120, in the test with ATS189, in the test on ATS95, in the test with C2A and in the test with CP185 was “inactive” each time. Further, the Potency result with CP191, in the test with CP192, in the test with CP201, in the test on CP203, in the test on CP211 and in the test on CP215 was “inactive” each time. Moreover, the Potency result in the test on CP217 and with CP237 was “inactive” in each case.

On to `CC(N)C12CC3CC(CC(C3)C1)C2` (configuration not stated), for which the results for the Z-AUC in test [1], in test [1] (setting [4]) and in test [1] (measured here: PEO4 Z-AUC) were 0.887 (inactive), 0.571 and 0.722, respectively. In addition, the z-score in [2] (setting [5]) turned out to be 0.00344; in test [2] (setting [6]), 0.654; in [2] (setting [7]) it was 0.503. Also, the activity, negative = inhibition in [3] (parasite line A) is 7.36% (inactive); in test [3] (parasite line B) it was -12% (inactive). The Potency result in the test with C2A, in the test with CP191, with CP201 and in the test with CP217 was “inactive” each time. Besides, in the test on CP237, the Potency is 5620 nM (active).

For the compound `COc1ncnc(NS(=O)(=O)c2ccc(N)cc2)c1OC`, the Z-AUC in [1] was 1.84 (inactive); in test [1] (setting [4]) it was 1.63; in test [1] (measured here: PEO4 Z-AUC) it was 1.91. Besides, the results for the z-score in test [2] (setting [5]), in test [2] (setting [6]) and in [2] (setting [7]) were 0.466, 0.339 and 0.671, respectively. The activity, negative = inhibition in test [3] (parasite line A) is -18.9% (inactive); in test [3] (parasite line B), 11.3% (inactive). For the same compound, the Potency entry in the test on 7G8, in the test on AA1029, with AS120, with ATS189, in the test on ATS95 and in the test with C2A was “inactive” each time. In addition, the Potency result in the test on CP185, with CP191, in the test on CP192, in the test on CP194, with CP201 and with CP211 was “inactive” throughout. Moreover, the Potency entry in the test with CP215, with CP217 and in the test with CP237 was “inactive” each time.

Turning to `CCCc1cc(C(N)=S)ccn1`, the Z-AUC is 1.52 (inactive) in [1], 1.53 in test [1] (setting [4]) and 1.99 in [1] (measured here: PEO4 Z-AUC). The results for the z-score in test [2] (setting [5]), in [2] (setting [6]) and in test [2] (setting [7]) were 1.43, 0.537 and 0.979, respectively. The activity, negative = inhibition was 2.28% (inactive) in [3] (parasite line A) and 5.15% (inactive) in [3] (parasite line B). Moreover, the Potency result in the test on 3D7, in the test on 7G8, with AA1029, in the test on AS120, in the test on ATS189 and in the test with ATS95 was “inactive” each time. For the same compound, the Potency result in the test on C2A, with CP185, with CP191, in the test with CP192, with CP194 and in the test on CP201 was “inactive” throughout. The Potency result with CP211, in the test with CP215, with CP217 and with CP237 was “inactive” each time.

As to `CN(C)c1ccc(C(=C2C=CC(=[N+](C)C)C=C2)c2ccc(N(C)C)cc2)cc1`, the values for the Z-AUC in test [1], in [1] (setting [4]) and in test [1] (measured here: PEO4 Z-AUC) were -1.19 (inactive), -1.68 and -1.8, respectively. Also, the Potency in test [2] (TFE3-RCC UOK109 viability, active = Z-AUC below -0.8 in all three lines) is 1180 nM (active); in test [3] (parasite line A), 224 nM (active); in test [3] (parasite line B), 282 nM (active); in the test on 3D7, 282 nM (active); in the test on 7G8, 251 nM (active); with AA1029, 355 nM (active). The Potency in the test on AS120 is 447 nM (active); in the test on ATS189 it was 282 nM (active); in the test with ATS95, 501 nM (active); with C2A, 355 nM (active); in the test with CP185, 398 nM (active); with CP191, 178 nM (active). The Potency in the test with CP192 is 757 nM (active); with CP194 it was 953 nM (active); with CP201, 1200 nM (active); in the test on CP211 it was 151 nM (active); with CP215 it was 1510 nM (active); in the test on CP217, 251 nM (active). Also, the Potency with CP237 is 199 nM (active). Moreover, the z-score in [2] (setting [5]) is -1.93; in test [2] (setting [6]) it was -2.26; in [2] (setting [7]), -1.8.
